PubChem BioAssay
Results filed as inconclusive are left out. Active and inactive are the calls of the source. Unless noted, no cut-off is given here; in the data, nearly all actives have AC50 up to about 26 µM.

Assays:
[1] = viability loss in pontine glioma line – cell-based, SU-DIPG-XVII, MIPE5.0, CellTiter-Glo, qHTS, dose response (AID 1347060); settings: CellTiter-Glo ATP luminescence;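 for AC50: cells exposed to compound for 48 hours before viability readout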
[2] = viability loss in pontine glioma line – cell-based, SU-DIPG-XIII, MIPE5.0, CellTiter-Glo, qHTS, dose response (AID 1347064; cut-off not given, nearly all actives have AC50 up to about 23 µM;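 for AC50: cells exposed to compound for 48 hours before the viability read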); settings: CellTiter-Glo ATP luminescence
[3] = viability loss in pontine glioma line – cell-based, SU-DIPG-XXV, MIPE5.0, CellTiter-Glo, qHTS, dose response (AID 1347065); settings: CellTiter-Glo ATP luminescence;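 note: cells exposed to compound for 48 hours before ATP readout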
[4] = JHH-DIPG-1 glioma cell viability, MIPE5.0 library, CellTiter-Glo luminescence, qHTS (AID 1347067); settings: JHH-DIPG-1 glioma viability, CellTiter-Glo ATP luminescence;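 note: cells exposed to compound for 48 hours before readout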
[5] = growth inhibition of DIPG cells – cell-based, MIPE5.0 library, qHTS (AID 1347068; cut-off not given, nearly all actives have IC50 up to about 30 µM;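 for IC50: cells exposed to compound for 48 hours before viability readout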); settings: SU-DIPG-XXV viability

O=S(=O)(Nc1ccc(-c2cccnc2)c2cccnc12)c1cccc(C(F)(F)F)c1
inactive: outcome [5]
active: AC50 [1] 11.8 µM | AC50 [2] 16.6 µM | AC50 [3] 14.8 µM | AC50 [4] 7.42 µM

O=C(CCCCCCC(=O)N/N=C/c1ccc(N(c2ccccc2)c2ccccc2)cc1)NO
inactive: outcome [5]
active: AC50 [1] 20.9 µM | AC50 [2] 20.9 µM | AC50 [3] 14.8 µM | AC50 [4] 11.8 µM

[2H]c1nc(C)nc([2H])c1-c1cc(NC[C@@H](C)c2cccc3c(C(=O)NC)ccnc23)ncn1
inactive: outcome [1] | outcome [2] | outcome [3] | outcome [4] | outcome [5]

COc1cc(F)ccc1-c1ncnc(Nc2cccc(CS(C)(=N)=O)c2)n1 (stereo not given)
active: AC50 [1] 1.48 µM | AC50 [2] 1.48 µM | AC50 [3] 1.66 µM | AC50 [4] 1.86 µM | IC50 [5] 1.86 µM

Cn1ncc(Cl)c1-c1cc(C(=O)NC(CN)Cc2ccc(F)c(F)c2)oc1Cl (stereo not given)
active: AC50 [1] 14.8 µM | AC50 [2] 5.9 µM | AC50 [3] 0.661 µM | AC50 [4] 18.6 µM | IC50 [5] 16.6 µM

CN(C)C1CCN(C(=O)c2ccc(NC(=O)Nc3ccc(-c4nc(N5CCOCC5)nc(N5CCOCC5)n4)cc3)cc2)CC1
active: AC50 [1] 0.332 µM | AC50 [2] 0.833 µM | AC50 [3] 0.295 µM | AC50 [4] 0.417 µM | IC50 [5] 0.742 µM

CC[C@]12C=CCN3CC[C@@]4(c5cc([C@@]6(C(=O)OC)CC7C[C@@H](C(C)(F)F)CN(Cc8c6[nH]c6ccccc86)C7)c(OC)cc5N(C)[C@H]4[C@@](O)(C(=O)OC)[C@@H]1OC(C)=O)[C@@H]32 (stereo not given in full)
active: AC50 [1] 0.148 µM | AC50 [2] 1.05 µM | AC50 [3] 0.132 µM | AC50 [4] 0.235 µM | IC50 [5] 0.742 µM

COC(=O)N(C)c1c(N)nc(-c2nn(Cc3ccccc3F)c3ncccc23)nc1N
inactive: outcome [1] | outcome [2] | outcome [3] | outcome [4] | outcome [5]

CCS(=O)(=O)N1CCC([C@@H](C)n2c(C)c(C(=O)NCc3c(OC)cc(C)[nH]c3=O)c3ccccc32)CC1
inactive: outcome [1] | outcome [2] | outcome [3] | outcome [4] | outcome [5]

CNCCn1c(=O)c2cc(OC)c(OC)cc2c2cnc3cc4c(cc3c21)OCO4
inactive: outcome [5]
active: AC50 [1] 0.0215 µM | AC50 [2] 1.71 µM | AC50 [3] 1.52 µM | AC50 [4] 0.481 µM

Cc1c[nH]c2nc(Nc3ccc(N4CCN(C)CC4)c(F)c3)nc(-c3cccc(CC#N)c3)c12
active: AC50 [1] 2.35 µM | AC50 [2] 4.17 µM | AC50 [3] 4.17 µM | AC50 [4] 3.72 µM | IC50 [5] 3.32 µM

COc1cc(F)c(F)c(Nc2ccc(I)cc2F)c1NS(=O)(=O)C1(C[C@H](O)CO)CC1
active: AC50 [1] 0.417 µM | AC50 [2] 0.235 µM | AC50 [3] 0.59 µM | AC50 [4] 0.209 µM | IC50 [5] 2.63 µM

Cc1ccccc1-n1nc(-c2c(-c3ccc(F)cc3)nn3c2NC[C@@H](CO)C3)ccc1=O
inactive: outcome [1] | outcome [2] | outcome [3] | outcome [4] | outcome [5]

CN1CCN(c2ccc3nc(-c4cc(C(C)(C)C)c(OCCCC(=O)NCCCN=[N+]=[N-])c(C(C)(C)C)c4)[nH]c3c2)CC1
active: AC50 [1] 10.5 µM | AC50 [2] 13.2 µM | AC50 [3] 7.42 µM | AC50 [4] 11.8 µM | IC50 [5] 9.34 µM

NC(=O)c1ccc2nc(-c3ccc(C4(N)CCC4)cc3)c(-c3ccccc3)n2n1
inactive: outcome [5]
active: AC50 [1] 13.2 µM | AC50 [2] 6.61 µM | AC50 [3] 7.42 µM | AC50 [4] 7.42 µM

Clc1cccc(-c2ccc(-c3nnc(CCCc4ccc5cccnc5n4)o3)cc2)c1
inactive: outcome [1] | outcome [2] | outcome [3] | outcome [4] | outcome [5]

Cc1cn(CCN2CCN(c3ccccc3-c3cc(C#N)cc(C(=O)NCCCN4CCCC4)c3)CC2)c2ccccc12
active: AC50 [1] 8.33 µM | AC50 [2] 10.5 µM | AC50 [3] 7.42 µM | AC50 [4] 8.33 µM | IC50 [5] 7.42 µM

Cc1cnc(Nc2ccc(F)cc2Cl)nc1-c1c[nH]c(C(=O)NC(CO)c2cccc(Cl)c2)c1 (stereo not given)
active: AC50 [1] 3.32 µM | AC50 [2] 5.9 µM | AC50 [3] 2.09 µM | AC50 [4] 2.63 µM | IC50 [5] 10.5 µM

Cc1ccc(NC(=O)Nc2nnc(Sc3ncnc4cc(OCCCN5CCOCC5)ccc34)s2)cc1
active: AC50 [1] 2.95 µM | AC50 [2] 2.63 µM | AC50 [3] 1.86 µM | AC50 [4] 2.35 µM
inactive: outcome [5]

C[C@@H]1CCN(C(=O)N2CCCC2)C[C@@H]1N(C)c1ncnc2[nH]ccc12
inactive: outcome [1] | outcome [2] | outcome [3] | outcome [4] | outcome [5]

COc1cccc2c1C(=O)c1c(O)c3c(c(O)c1C2=O)C[C@@](O)(/C(CO)=N/NC(=O)CCCCCN1C(=O)C=CC1=O)C[C@@H]3O[C@H]1C[C@H](N)[C@H](O)[C@H](C)O1
active: AC50 [1] 1.05 µM | AC50 [2] 4.68 µM | AC50 [3] 14.8 µM | AC50 [4] 2.95 µM | IC50 [5] 18.6 µM

COc1ccc(C(=O)N2CCN(c3ccc4c(c3)CCC(=O)N4)CC2)cc1OC
inactive: outcome [1] | outcome [2] | outcome [3] | outcome [4] | outcome [5]

O=C(Nc1cc(Oc2cc(F)c(NC(=O)C3(C(=O)Nc4ccc(F)cc4)CC3)cc2F)ccn1)C1CC1
active: AC50 [1] 14.8 µM | AC50 [2] 13.2 µM | AC50 [3] 9.34 µM | AC50 [4] 13.2 µM | IC50 [5] 18.6 µM

Cc1ncsc1-c1ccc([C@H](C)NC(=O)[C@@H]2C[C@@H](O)CN2C(=O)[C@@H](NC(=O)COCCCOCCNC(=O)C[C@@H]2N=C(c3ccc(Cl)cc3)c3c(sc(C)c3C)-n3c(C)nnc32)C(C)(C)C)cc1
active: AC50 [1] 0.132 µM | AC50 [2] 0.209 µM | AC50 [3] 0.0742 µM | AC50 [4] 0.0525 µM | IC50 [5] 0.332 µM

CC(=O)N[C@H]1CSSC[C@@H](C(N)=O)NC(=O)[C@H](C(C)C)NC(=O)[C@H](C)NC(=O)[C@H](Cc2cnc[nH]2)NC1=O
inactive: outcome [1] | outcome [2] | outcome [3] | outcome [4] | outcome [5]
